Results as given in PubChem BioAssay (NCATS).
Inconclusive results are not listed. Active and inactive are the calls of the source. Unless noted, calls follow the shape of the dose curve; as a rule, active = well fitted curve in either direction with a large enough effect (not every such curve was filed as active); inconclusive = small, poorly fitted or top-dose-only effect, or another doubt; inactive = flat fitted curve, though single readings scatter.

Tests used:
[1] = molecular target: Lysosomal acid glucosylceramidase (Homo sapiens) (UniProt P04062); experiment: Glucocerebrosidase-p2 (AID 348; in the data active = potency below about 10 µM; also: potency is read from the fitted curve at half-maximal effect); details: purified GBA, blue fluorogenic substrate, 40 min
Sequence of Lysosomal acid glucosylceramidase (Homo sapiens) (P04062 whole entry, looked up): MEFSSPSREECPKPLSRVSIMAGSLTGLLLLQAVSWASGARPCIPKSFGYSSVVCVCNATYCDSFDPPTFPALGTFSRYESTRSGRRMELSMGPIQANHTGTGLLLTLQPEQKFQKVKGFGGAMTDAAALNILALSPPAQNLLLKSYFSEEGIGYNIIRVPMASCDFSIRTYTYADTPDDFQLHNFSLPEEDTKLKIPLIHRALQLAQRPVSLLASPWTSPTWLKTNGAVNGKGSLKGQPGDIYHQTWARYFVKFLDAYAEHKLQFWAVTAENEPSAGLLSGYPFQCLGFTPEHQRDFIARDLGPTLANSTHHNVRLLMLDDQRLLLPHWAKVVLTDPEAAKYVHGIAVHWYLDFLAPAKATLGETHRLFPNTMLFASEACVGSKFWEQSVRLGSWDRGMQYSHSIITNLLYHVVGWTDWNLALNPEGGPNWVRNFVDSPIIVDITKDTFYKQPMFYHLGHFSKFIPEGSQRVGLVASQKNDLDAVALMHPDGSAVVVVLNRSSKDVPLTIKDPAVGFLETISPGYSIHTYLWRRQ
In short: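 Normal human glucocerebrosidase (0.2 nM) with blue fluorogenic substrate (80 uM final) in citrate/phosphate pH 5.9 with 10mM sodium taurocholate, 0.01% tween-20; 40 min RT, NaOH/glycine stop; fluorescence Ex 365/Em 440; AC50 from a titration from 0.6 nM upwards.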

[2] = AP1 Signaling Pathway (AID 357); details: ME-180 AP-1-bla reporter, EGF-induced, beta-lactamase ratio, 5 h; at 7.69 µM (top of the series) unless noted;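 also: ME-180 reporter cells stimulated with EGF at its EC50 level; % is scaled to controls: 0 for no effect and ±100 for the full control effect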
In short: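 Titration-series screen for positive or negative modulators of EC50 EGF-induced signaling in ME-180 cells carrying an AP-1-driven beta-lactamase reporter. After 5 hours at 37 degrees Celsius, CCF4 460nm/530nm emission ratio gave %Activity; AC50 values derived.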

[3] = NFAT Signaling Pathway (AID 444); details: Jurkat NFAT-bla M1, carbachol, beta-lactamase ratio, 5 h; at 7.69 µM (top of the series) unless noted;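 also: carbachol stimulus at about its EC50 of 1 µM final; % is scaled to controls: 0 for no effect and ±100 for the full control effect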
In short: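 Read-out: CCF4 FRET ratio (460 nm/530 nm) after 1 h RT dye loading, used for %activity and AC50 from titration series. Cells: Jurkat NFAT-β-lactamase/M1 line, treated with compound plus 1 uM carbachol for 5 h, 37 °C.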

[4] = Stat Signaling Pathway (AID 446); details: ME-180 (cervical carcinoma) SIE beta-lactamase reporter, IL-6 stimulated, 5 h; at 7.69 µM (top of the series) unless noted;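 also: ME-180 cervical cancer cells given 40 pM IL-6 alongside compound; SIE-controlled beta-lactamase reporter measured as 460/530 nm FRET emission ratio; % is scaled to controls: 0 for no effect and ±100 for the full control effect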
In short: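 FRET read-out (405 nm excitation, 460/530 nm emission) of a beta-lactamase reporter under a STAT-inducible element in ME-180 cervical carcinoma cells. Cells with compound receive 40 pM IL-6 for 5 h. Values are normalised to AC90 stimulation and AC90 JAK-inhibitor controls.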

[5] = molecular target: Glucocorticoid receptor (Homo sapiens) (UniProt P04150); experiment: GR-EFC Redistribution (AID 451; calls by dose curve; also: potency is read from the fitted curve at half-maximal effect); details: CHO-K1 GR-EFC translocation, beta-gal luminescence, 2 h
Sequence of Glucocorticoid receptor (Homo sapiens) (P04150 whole entry, looked up, the tested form may be a part): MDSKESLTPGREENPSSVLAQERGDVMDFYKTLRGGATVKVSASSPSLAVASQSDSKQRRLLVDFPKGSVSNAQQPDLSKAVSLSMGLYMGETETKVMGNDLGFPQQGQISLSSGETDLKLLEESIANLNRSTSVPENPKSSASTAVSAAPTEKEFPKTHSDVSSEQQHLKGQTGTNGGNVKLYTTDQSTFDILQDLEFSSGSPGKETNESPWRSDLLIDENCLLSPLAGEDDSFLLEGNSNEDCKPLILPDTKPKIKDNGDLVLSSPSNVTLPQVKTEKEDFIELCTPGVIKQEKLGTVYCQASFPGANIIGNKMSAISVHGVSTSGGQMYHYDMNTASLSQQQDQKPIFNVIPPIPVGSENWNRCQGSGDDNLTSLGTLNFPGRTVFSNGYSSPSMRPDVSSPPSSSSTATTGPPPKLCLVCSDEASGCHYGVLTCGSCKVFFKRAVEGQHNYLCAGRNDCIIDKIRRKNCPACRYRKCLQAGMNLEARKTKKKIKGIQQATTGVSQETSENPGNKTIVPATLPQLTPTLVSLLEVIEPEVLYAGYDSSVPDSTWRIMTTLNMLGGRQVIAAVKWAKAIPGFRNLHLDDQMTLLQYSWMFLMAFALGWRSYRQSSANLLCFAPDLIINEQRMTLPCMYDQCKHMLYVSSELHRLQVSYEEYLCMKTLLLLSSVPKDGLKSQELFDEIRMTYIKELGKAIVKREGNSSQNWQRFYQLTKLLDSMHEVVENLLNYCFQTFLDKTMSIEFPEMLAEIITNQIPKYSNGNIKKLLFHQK
In short: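 Translocation of GR-ED fusion to nuclear EA restores b-gal, read by luminescence after 1 h room-temperature detection. Engineered CHO-K1 biosensor cells, 1,000/well, exposed 2 h at 37 C to titrations up to 46 uM final.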

[6] = molecular target: Mitogen-activated protein kinase 10 (Mus musculus) (UniProt Q61831); experiment: JNK3 AlphaScreen Assay (AID 530); details: JNK3 lysate, c-Jun phosphorylation; series mostly up to 11.4 µM;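 also: kinase came from lysate of stimulated human HepG2 cells; signal reports phosphorylation of biotinylated GST-cJun 1-79 at Ser73 with 10 µM ATP; % is scaled to controls: 0 for no effect and ±100 for the full control effect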
In short: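 qHTS titrations with 15 min compound pre-incubation before adding ATP (10 uM final). Read-out: AlphaScreen of Ser73-phosphorylated biotin-GST-cJun using HepG2 lysate JNK3 activated by IL-1β and TNFα.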

[7] = molecular target: 3',5'-cyclic-AMP phosphodiesterase 4B (Homo sapiens) (UniProt Q07343); experiment: qHTS Assay for Inhibitors of PDE-IV (AID 607; active = well fitted activation curve with a large enough effect in the main read-out, with a control signal flat, not every such curve was filed as active; also: % of control where 0% means no effect); details: HEK293 ACTOne CNG channel cells, membrane potential fluorescence; series mostly up to 22.9 µM
Sequence of 3',5'-cyclic-AMP phosphodiesterase 4B (Homo sapiens) (Q07343 whole entry, looked up): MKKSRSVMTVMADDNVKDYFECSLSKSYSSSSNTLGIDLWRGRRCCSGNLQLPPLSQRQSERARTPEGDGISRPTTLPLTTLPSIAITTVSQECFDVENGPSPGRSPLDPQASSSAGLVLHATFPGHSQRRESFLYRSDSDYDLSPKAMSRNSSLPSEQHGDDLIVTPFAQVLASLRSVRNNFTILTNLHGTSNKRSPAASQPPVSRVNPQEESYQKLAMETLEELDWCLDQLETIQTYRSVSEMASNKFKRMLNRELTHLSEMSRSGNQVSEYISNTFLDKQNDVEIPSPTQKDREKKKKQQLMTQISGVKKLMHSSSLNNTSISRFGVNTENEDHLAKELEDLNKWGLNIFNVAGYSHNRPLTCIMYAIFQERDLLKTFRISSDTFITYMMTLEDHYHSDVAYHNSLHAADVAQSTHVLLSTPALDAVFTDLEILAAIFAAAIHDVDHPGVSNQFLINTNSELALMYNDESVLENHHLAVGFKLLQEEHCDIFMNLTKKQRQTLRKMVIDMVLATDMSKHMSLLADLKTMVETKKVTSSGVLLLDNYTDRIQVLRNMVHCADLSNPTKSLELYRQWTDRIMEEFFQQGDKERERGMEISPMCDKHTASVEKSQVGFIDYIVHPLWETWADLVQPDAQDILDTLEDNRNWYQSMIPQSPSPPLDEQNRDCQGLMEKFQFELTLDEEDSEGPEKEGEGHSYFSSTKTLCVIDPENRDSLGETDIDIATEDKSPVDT
In short: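 Cell-based read-out of cAMP via a modified cyclic nucleotide-gated channel and membrane potential dye (535/590 nm) in HEK293 cells expressing PDE4 endogenously. Compounds tested up to 22.9 uM final; 100 uM RO 20-1724 reference.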

[8] = molecular target: Cytochrome P450 3A4 (Homo sapiens) (UniProt P08684); experiment: qHTS Assay for Inhibitors and Substrates of Cytochrome P450 3A4 (AID 884; active = well fitted curve in the direction sought with a large enough effect; an effect the other way counts as inactive or inconclusive; also: potency is read from the fitted curve at half-maximal effect; nearly all actives have a fitted effect of over 50% in size); details: recombinant CYP3A4, Luciferin-PPXE luminescence; series mostly up to 57.1 µM
Sequence of Cytochrome P450 3A4 (Homo sapiens) (P08684 whole entry, looked up): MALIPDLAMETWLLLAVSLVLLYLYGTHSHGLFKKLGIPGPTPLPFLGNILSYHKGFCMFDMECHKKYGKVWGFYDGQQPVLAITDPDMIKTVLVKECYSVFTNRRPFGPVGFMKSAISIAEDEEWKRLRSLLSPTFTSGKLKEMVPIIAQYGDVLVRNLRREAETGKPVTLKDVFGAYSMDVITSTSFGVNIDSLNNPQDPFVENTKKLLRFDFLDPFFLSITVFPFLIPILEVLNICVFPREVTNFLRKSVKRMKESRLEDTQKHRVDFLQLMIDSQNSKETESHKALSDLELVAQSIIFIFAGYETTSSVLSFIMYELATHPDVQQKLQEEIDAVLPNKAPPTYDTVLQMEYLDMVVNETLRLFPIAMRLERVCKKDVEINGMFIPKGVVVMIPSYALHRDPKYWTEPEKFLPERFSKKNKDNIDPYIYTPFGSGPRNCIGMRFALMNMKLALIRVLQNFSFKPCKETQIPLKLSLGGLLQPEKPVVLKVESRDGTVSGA
In short: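 Luminescent readout of luciferin produced by CYP3A4 (20 nM) dealkylation of Luciferin-PPXE, 25 uM (its KM). NADPH-driven reaction ran 60 min at RT after 10 min compound preincubation; data scaled to 57 uM ketoconazole as 100% inhibition.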

[9] = molecular target: Cytochrome P450 3A4 (Homo sapiens) (UniProt P08684); experiment: qHTS Assay for Activators of Cytochrome P450 3A4 (AID 885; active = well fitted curve in the direction sought with a large enough effect; an effect the other way counts as inactive or inconclusive; also: nearly all actives have a fitted effect of over 65% in size); details: recombinant CYP3A4, Luciferin-PPXE luminescence, 60 min; series mostly up to 11.4 µM
In short: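 Luminescent readout of luciferin formed from 25 uM Luciferin-PPXE (KM level) by 20 nM CYP3A4 in 200 mM KPO4, with 60 min NADPH-driven reaction at room temperature after 10 min compound exposure. Ketoconazole (57 uM) defined 100% inhibition.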

[10] = molecular target: Glucocorticoid receptor (Homo sapiens) (UniProt P04150); experiment: GR-GFP Redistribution (AID 450;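 active = compounds whose dose series gives a full or clear partial fitted curve of increased nuclear translocation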; also: potency is read from the fitted curve at half-maximal effect); details: U2OS GR-GFP nuclear translocation, laser cytometry, 2 h
[11] = molecular target: Cytochrome P450 2C19 (Homo sapiens) (UniProt P33261); experiment: qHTS Assay for Inhibitors and Substrates of Cytochrome P450 2C19 (AID 899; active = well fitted curve in the direction sought with a large enough effect; an effect the other way counts as inactive or inconclusive; also: % is scaled to controls: 0 for no effect and ±100 for the full control effect; nearly all actives have a fitted effect of over 60% in size); details: recombinant CYP2C19, luciferin-H EGE luminescence; series mostly up to 11.4 µM
Sequence of Cytochrome P450 2C19 (Homo sapiens) (P33261 whole entry, looked up): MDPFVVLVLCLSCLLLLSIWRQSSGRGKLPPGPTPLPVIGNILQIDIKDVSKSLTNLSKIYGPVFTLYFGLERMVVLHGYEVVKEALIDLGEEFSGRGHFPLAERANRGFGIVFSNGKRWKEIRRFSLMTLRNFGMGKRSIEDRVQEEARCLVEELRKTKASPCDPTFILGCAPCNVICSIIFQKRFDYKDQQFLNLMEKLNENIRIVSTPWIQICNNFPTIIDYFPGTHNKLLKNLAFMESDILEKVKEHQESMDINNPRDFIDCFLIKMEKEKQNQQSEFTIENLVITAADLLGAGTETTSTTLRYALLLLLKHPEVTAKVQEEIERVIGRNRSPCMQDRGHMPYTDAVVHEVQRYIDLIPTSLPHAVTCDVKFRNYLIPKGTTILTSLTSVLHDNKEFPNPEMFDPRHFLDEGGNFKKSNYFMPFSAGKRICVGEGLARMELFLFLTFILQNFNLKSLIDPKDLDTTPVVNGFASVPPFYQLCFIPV
In short: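 5nM enzyme + 10uM Luciferin-H EGE (=KM), 50mM KPO4; cpd pin-transferred, 10 min 37C; NADPH regen, 60 min 37C; stopped w/ luciferin detection reagent, 20 min; luminescence. Normalized to 57uM ketoconazole (AC100).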

[12] = molecular target: Cytochrome P450 2D6 (Homo sapiens) (UniProt P10635); experiment: qHTS Assay for Inhibitors and Substrates of Cytochrome P450 2D6 (AID 891; active = well fitted curve in the direction sought with a large enough effect; an effect the other way counts as inactive or inconclusive; also: potency is read from the fitted curve at half-maximal effect; nearly all actives have a fitted effect of over 60% in size); details: recombinant CYP2D6, luciferin-ME EGE luminescence; series mostly up to 11.4 µM
Sequence of Cytochrome P450 2D6 (Homo sapiens) (P10635 whole entry, looked up): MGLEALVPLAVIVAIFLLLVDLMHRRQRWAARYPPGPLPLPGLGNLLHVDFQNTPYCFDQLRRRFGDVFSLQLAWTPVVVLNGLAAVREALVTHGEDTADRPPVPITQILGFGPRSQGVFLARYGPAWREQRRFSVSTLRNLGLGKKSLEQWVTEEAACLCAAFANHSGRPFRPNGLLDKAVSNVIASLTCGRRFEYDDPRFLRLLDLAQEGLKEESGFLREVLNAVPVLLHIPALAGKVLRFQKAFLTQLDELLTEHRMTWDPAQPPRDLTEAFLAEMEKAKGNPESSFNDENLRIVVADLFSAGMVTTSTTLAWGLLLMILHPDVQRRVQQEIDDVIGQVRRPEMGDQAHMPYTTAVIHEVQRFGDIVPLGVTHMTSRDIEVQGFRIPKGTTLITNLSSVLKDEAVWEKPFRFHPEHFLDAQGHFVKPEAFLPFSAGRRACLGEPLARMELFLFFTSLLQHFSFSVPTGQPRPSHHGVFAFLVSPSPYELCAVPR
In short: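 Luminescent read-out of luciferin formed by 5 nM human CYP2D6 demethylating 30 uM Luciferin-ME EGE (Km level) over 60 min at room temperature after NADPH regeneration addition. Data normalized to full inhibition by 1.43 uM quinidine.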

Nc1nc(SCc2ccccc2[N+](=O)[O-])c2[nH]cnc2n1
active: Potency [8] 3.16 µM
inactive: Potency [1] > 11.4 µM | activity change, negative = inhibition [2] -3.57% | activity change, negative = inhibition [3] 14.4% | activity, negative = inhibition [4] -8.39% | Potency [5] > 9.22 µM | Potency [6] | Potency [7] | Potency [9]

CCN(CC)CCN1C(=O)c2cccc3cc(N)cc(c23)C1=O
inactive: Potency [1] > 11.4 µM | activity change, negative = inhibition [2] 25.3% | activity change, negative = inhibition [3] -6.74% | Potency [10] > 46 µM | Potency [5] > 9.22 µM | Potency [6] | Potency [7]

CCOC(=O)Cn1c(C(F)(F)F)nc2nc(Cl)c(Cl)nc21
inactive: Potency [1] > 11.4 µM | activity change, negative = inhibition [2] 6.84% | activity change, negative = inhibition [3] -10.5% | Potency [10] > 46 µM | Potency [5] > 9.22 µM | Potency [6] | Potency [7]

O=C(O)c1ccc(S(=O)(=O)N=Nc2c(O)[nH]c3ccccc23)cc1
inactive: Potency [1] > 11.4 µM | activity change, negative = inhibition [2] -0.32% | activity change, negative = inhibition [3] 4.27% | activity, negative = inhibition [4] 21.1% | Potency [5] > 9.22 µM | Potency [6] | Potency [7] | Potency [11]

COc1ccc(C(=O)N2CCC[C@@]3(CCN(c4ccccc4)C3)C2)cc1
inactive: Potency [1] > 11.4 µM | activity change, negative = inhibition [2] -5.32% | activity change, negative = inhibition [3] -9.66% | activity, negative = inhibition [4] -1.29% | Potency [5] > 46 µM | Potency [9]

O=C(O)[C@@H](O)[C@H](O)C(=O)O
inactive: Potency [1] > 11.4 µM | activity change, negative = inhibition [2] -6.26% | activity change, negative = inhibition [3] 14.9% | Potency [10] > 46 µM | Potency [5] > 9.22 µM | Potency [6] | Potency [7]

Cc1cc(OCC(=O)O)c(Cl)cc1Cl
inactive: Potency [1] > 11.4 µM | activity change, negative = inhibition [2] 2.52% | activity change, negative = inhibition [3] 2.25% | Potency [10] > 46 µM | Potency [5] > 9.22 µM | Potency [6] | Potency [7]

Cc1nn(-c2ccc(S(=O)(=O)O)cc2)c(O)c1N=Nc1ccc(-c2ccc(N=Nc3ccc4c(S(=O)(=O)O)cc(S(=O)(=O)O)c(N)c4c3O)c(O)c2)cc1O.[Cu].[Cu]
inactive: Potency [1] > 11.4 µM | activity change, negative = inhibition [2] 8.16% | activity change, negative = inhibition [3] 6.08% | Potency [10] > 46 µM | Potency [5] > 9.22 µM | Potency [6] | Potency [7]

CC(C)(SCc1ccccc1)[C@H](N)C(=O)O
inactive: Potency [1] > 11.4 µM | activity change, negative = inhibition [2] 0.115% | activity change, negative = inhibition [3] 12.4% | activity, negative = inhibition [4] 5.95% | Potency [5] > 9.22 µM | Potency [6] | Potency [7]

NCCNC[C@H](O)CO
inactive: Potency [1] > 11.4 µM | activity change, negative = inhibition [2] -9.92% | activity change, negative = inhibition [3] 7.58% | activity, negative = inhibition [4] 3.6% | Potency [5] > 9.22 µM | Potency [6] | Potency [7]

OC[C@@H]1CCC[C@H](n2cnc3c(=S)nc[nH]c32)O1
inactive: Potency [1] > 11.4 µM | activity change, negative = inhibition [2] 1.32% | activity change, negative = inhibition [3] 24.8% | Potency [10] > 46 µM | Potency [5] > 9.22 µM | Potency [6] | Potency [7]

C[C@@]1(CO)[C@H](O)CC[C@]2(C)[C@@H]1CC[C@H]1C[C@H]3C[C@]12CC[C@]3(O)COC(=O)CN
inactive: Potency [1] > 11.4 µM | activity change, negative = inhibition [2] 5.13% | activity change, negative = inhibition [3] 23.5% | Potency [10] > 46 µM | Potency [5] > 9.22 µM | Potency [6] | Potency [7]

CC(C)c1ccc2c(c1)CC[C@H]1[C@@](C)(CN)CCC[C@@]21C
active: Potency [12] 1.26 µM
inactive: Potency [1] > 11.4 µM | activity change, negative = inhibition [2] 6.87% | activity change, negative = inhibition [3] 30% | activity, negative = inhibition [4] 11.3% | Potency [6] | Potency [7]

Cc1noc(C)c1C(=O)N1CCC2(CC1)CN(c1cccc(-c3ccccc3)c1)C2
inactive: Potency [1] > 11.4 µM | activity change, negative = inhibition [2] -13.8% | activity change, negative = inhibition [3] 5.64% | activity, negative = inhibition [4] -11.6% | Potency [5] > 46 µM | Potency [6] | Potency [7]

O=C(O)C[C@H](Nc1ccccc1)C(=O)O
inactive: Potency [1] > 11.4 µM | activity change, negative = inhibition [2] 0.63% | activity change, negative = inhibition [3] 19.5% | Potency [10] > 46 µM | Potency [5] > 9.22 µM | Potency [6] | Potency [7]

CC(C)(C)n1nc(C2CC2)cc1NC(=O)Nc1ccc(Cl)cc1
inactive: Potency [1] > 11.4 µM | activity change, negative = inhibition [2] -5.76% | activity change, negative = inhibition [3] 8.66% | activity, negative = inhibition [4] -5.8% | Potency [5] > 9.22 µM | Potency [6] | Potency [7]

CN1CCC[C@@H]1c1cccnc1.O=C(O)c1ccccc1O.O=C([OH2+])c1ccccc1O.O=C([OH2+])c1ccccc1O.[Mn]
inactive: Potency [1] > 11.4 µM | activity change, negative = inhibition [2] 10.8% | activity change, negative = inhibition [3] -9.45% | activity, negative = inhibition [4] 17.5% | Potency [6] | Potency [7]

O=c1c(-c2ccccc2)nc2cnc(Oc3ccccc3)nc2n1C1CC1
inactive: Potency [1] > 11.4 µM | activity change, negative = inhibition [2] -26.4% | activity change, negative = inhibition [3] 2.32% | activity, negative = inhibition [4] -5.21% | Potency [5] > 46 µM | Potency [6] | Potency [7]

CN1CCC[C@@H]1c1cccnc1.O=C(O)c1ccccc1O.O=C([OH2+])c1ccccc1O.O=C([OH2+])c1ccccc1O.O=C([OH2+])c1ccccc1O.[Mn]
inactive: Potency [1] > 11.4 µM | activity change, negative = inhibition [2] 13.3% | activity change, negative = inhibition [3] -2.84% | activity, negative = inhibition [4] -11.4% | Potency [6] | Potency [7]
